Data from ChEMBL document CHEMBL3988442, “University of Dundee, Small-Polar-MMV Screening Library” (2021).
Hit rate of the full screen: of about 69,000 compounds, about 50 (0.07%) showed an effect of 50% or more. The full list was thinned out, with strong results kept by preference.

molecular target: Lysine--tRNA ligase (Plasmodium falciparum (isolate 3D7)) (UniProt Q8IDJ8); test: Pf-KRS-1 (Lysyl-RNA Synthetase-1, KRS-1, cytosolic KRS) from Plasmodium falciparum. Inhibitor assay, 384 well plate, luminescence read.; assay type: functional; design: scale not given: in the data most compounds retested in dose-response had high values; conditions: 30 µM
Sequence (Q8IDJ8 1-583): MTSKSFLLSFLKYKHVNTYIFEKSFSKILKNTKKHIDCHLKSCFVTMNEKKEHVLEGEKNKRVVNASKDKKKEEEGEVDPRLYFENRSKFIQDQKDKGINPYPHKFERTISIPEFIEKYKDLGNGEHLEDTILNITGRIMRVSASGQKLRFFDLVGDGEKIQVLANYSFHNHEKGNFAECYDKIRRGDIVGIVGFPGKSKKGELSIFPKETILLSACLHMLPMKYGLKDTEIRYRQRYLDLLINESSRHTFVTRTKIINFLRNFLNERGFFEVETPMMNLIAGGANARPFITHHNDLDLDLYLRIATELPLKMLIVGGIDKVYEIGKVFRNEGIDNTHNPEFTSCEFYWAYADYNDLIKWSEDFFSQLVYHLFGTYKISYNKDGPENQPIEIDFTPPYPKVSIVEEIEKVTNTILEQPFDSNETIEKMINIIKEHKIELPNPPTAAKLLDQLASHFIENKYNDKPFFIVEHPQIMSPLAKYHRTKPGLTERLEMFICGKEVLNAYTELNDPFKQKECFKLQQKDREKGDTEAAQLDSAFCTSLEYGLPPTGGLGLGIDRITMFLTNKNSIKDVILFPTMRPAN

Compound	Percent Effect [%]
Cc1cc(=O)n(C)cc1NC(=O)Cc1cccc(F)c1	19.8
COc1ccc(OC)c(C2SCC(=O)Nc3n[nH]cc32)c1 (stereo not drawn)	4.67
O=C(N1CCCO1)[C@@]12CCO[C@@H]1CCN(Cc1ccccc1)C2	4.7
Cc1cccc(-c2noc(CN3CCc4nn(C)c(=O)cc4C3)n2)c1	68.9
Cn1ncc2c1NC(=O)CC2c1ccccc1Br (stereo not drawn)	1.2
O=C(c1cscn1)N1CC[C@@H]2[C@@H]1CCN2C1CCOCC1	1.62
O=C(CC1CCCC1)N1C[C@@H]2CCN(c3cccnc3)C[C@@H]2C1	1.75
CC1(C)CC(N2Cc3nc(N)ncc3C2=O)CC(C)(C)N1	1.77
COCCn1cc(NC(=O)C(C)CCc2ccccc2F)ccc1=O (stereo not drawn)	34.2
Cc1cccc(CN2C[C@@H]3OCCN(S(=O)(=O)N(C)C)[C@@H]3C2)c1	2.13
O=C(c1c[nH]nn1)N1CCCC1C1CCCCC1 (stereo not drawn)	85.6
Cc1nccc([C@H]2C[C@@H]3CCN(S(C)(=O)=O)C[C@H]3O2)n1	-0.787
Cc1nnc(NC(=O)NCc2ccoc2)s1	0.941
CC(C)Oc1ccccc1C1CC(=O)Nc2c1cnn2C (stereo not drawn)	1.57
c1cnc2c(-c3nccn3C[C@@H]3CCCN4CCCC[C@H]34)cccc2c1	1.5
CNc1nc2c(s1)C(c1ccccc1F)CC(=O)N2 (stereo not drawn)	79.2
Cn1ncc2c1NC(=O)CC2c1ccccc1Cl (stereo not drawn)	6.28
O=C(N1CCCO1)[C@@]12CCO[C@@H]1CCN(Cc1cccnc1)C2	0.613
O=C(NCC1CC1)[C@@H]1CC[C@@H]2[C@@H](CCN2Cc2ccco2)O1	-0.532
COC[C@@]12CC[C@@H](N3CCOCC3)C[C@H]1CCN(c1nc(CO)cs1)C2	10.3

Compound	Percent Effect [%]
O=C([C@H]1COC[C@H]2CN(c3ccncn3)C[C@H]21)N1CCCC1	-3.71
CN(Cc1ccsc1)C(=O)Nc1ccc(=O)n(C)c1	28.4
Cc1noc(C)c1CN1CC[C@H]2C[C@H](c3nccs3)O[C@@H]2C1	-0.715
COc1ccc(CNC(=O)Nc2ccc(=O)n(C)c2)cc1	77.6
COc1ccc(C2CC(=O)Nc3nc(N4CCOCC4)sc32)c(OC)c1 (stereo not drawn)	86.4
COc1cccc(-c2ncc(CN3C[C@@H]4CC[C@H](C3)N(C)C4=O)s2)c1	-4.12
COc1ccc(CNC(=O)Nc2ccc(CN3CCOC3=O)cc2)cc1	0.788
Cn1cc(NC(=O)N2CCCC2c2ccccn2)ccc1=O (stereo not drawn)	78.9
CCCn1cc(NC(=O)c2ccc(S(C)(=O)=O)cc2)ccc1=O	79.3
CCOCC1CN(Cc2ccc(F)cc2)Cc2nn(CC3CC3)cc21 (stereo not drawn)	3.6
CC1CCC(N2Cc3nc(N)ncc3C2=O)CC1 (stereo not drawn)	73.8
c1ncc2c(n1)CN(CC1CCCCO1)CC2 (stereo not drawn)	84.6
Cc1ncsc1CN1C[C@H]2OCC[C@H]2[C@H](C(=O)NCC2CC2)C1	0.98
Cc1cc(=O)n(C)cc1NC(=O)Cc1cc(F)ccc1F	69.1
CC(C)C(=O)N1CCN(C(=O)c2cc(C(C)C)no2)[C@H]2CS(=O)(=O)C[C@H]21	2.34
CCCN1CCN(C(=O)c2cc3ccccc3cn2)[C@H]2CS(=O)(=O)C[C@H]21	4.93
COCCNC(=O)[C@H]1C[C@@H]2CCN(CCc3ccccc3)C[C@@H]2O1	1.68
Cn1cc(C(C)(O)CNc2ccc(Cl)c(C#N)n2)cn1 (stereo not drawn)	18.4
COc1ccc(C2CC(=O)NCc3nc(N(C)C)sc32)c(O)c1 (stereo not drawn)	1.01
Cc1noc([C@]23COC[C@H]2CN(C(C)C)C3)n1	2.71

Compound	Percent Effect [%]
O=C(c1cocn1)N1C[C@H]2CCC[C@@]2(COCc2cccnc2)C1	2.44
COc1ccccc1C1CC(=O)Nc2c1c(=O)[nH]n2C(C)C (stereo not drawn)	-1.35
O=C(Nc1cnccn1)[C@H]1C[C@H]2OCC[C@H]2N(c2ncc(F)cn2)C1	11.9
CCC1CCC(CNC(=O)c2c[nH]c(=O)c(Cl)c2)CC1 (stereo not drawn)	67.6
CNc1nc2c(s1)C(c1ccc(Cl)cc1Cl)CC(=O)N2 (stereo not drawn)	47.4
CN1C[C@@H]2CC[C@H](CC1=O)N2C(=O)c1ccc(-c2ccccc2)[nH]c1=O	16.3
O=c1[nH]c2c(c(=O)n1C1CCCCC1)CCC2NCCc1ccccc1 (stereo not drawn)	55.6
CC(C)(C)n1ncc2c1NC(=O)CC2c1c(F)cccc1F (stereo not drawn)	5.99
CC(C)n1nc2c(cc1=O)CN(CC1CCCCO1)CC2 (stereo not drawn)	11.8
COCc1cnc2n1CCN(C(=O)c1ccc3ccccc3n1)C2C (stereo not drawn)	10.7
O=C([C@@H]1CCO[C@@H]2CCN(Cc3ccc(F)cc3)C[C@H]21)N1CCCCO1	4.98
COC(=O)c1ccc(CNC(=O)Nc2ccc(=O)n(C)c2)cc1	-0.542
Cc1noc([C@H]2CC[C@@H]3[C@@H](CCN3S(C)(=O)=O)O2)n1	4.83
Cn1cc(NC(=O)NCc2ccsc2)ccc1=O	73.2
COc1cccc(C2SCC(=O)Nc3ccsc32)c1OC (stereo not drawn)	1.9
COCCN1CCO[C@@H]2CN(Cc3ccc(C)o3)C[C@@H]2C1	3.96
CCC(=O)N1CC[C@H]2C(=O)N(Cc3ccc(OC)cc3)CCO[C@H]2C1	4.55
N#Cc1cc2c(=O)n(CC(O)Cc3ccccc3)ccc2[nH]c1=O (stereo not drawn)	4.36
